# Source: paper PMC7862700, “An all-to-all approach to the identification of sequence-specific readers for epigenetic DNA modifications on cytosine”
# Experiments:
# Test in all cases: DAPPL (digital affinity profiling via proximity ligation, sequencing); 10 mM Tris-HCl pH 7.5, 50 mM NaCl, 1 mM DTT, 4% glycerol, room temperature, 30 min; GST-TFs on glutathione beads, 16-mer random dsDNA library, 0.1% formaldehyde crosslink after washing; high values mean tight binding
# [1] = molecular target: T1, FLI1 (Homo sapiens, UniProt Q01543 1-452); settings: protein: recombinant; tags: N-terminal GST; dsDNA, one strand shown
# T1 sequence: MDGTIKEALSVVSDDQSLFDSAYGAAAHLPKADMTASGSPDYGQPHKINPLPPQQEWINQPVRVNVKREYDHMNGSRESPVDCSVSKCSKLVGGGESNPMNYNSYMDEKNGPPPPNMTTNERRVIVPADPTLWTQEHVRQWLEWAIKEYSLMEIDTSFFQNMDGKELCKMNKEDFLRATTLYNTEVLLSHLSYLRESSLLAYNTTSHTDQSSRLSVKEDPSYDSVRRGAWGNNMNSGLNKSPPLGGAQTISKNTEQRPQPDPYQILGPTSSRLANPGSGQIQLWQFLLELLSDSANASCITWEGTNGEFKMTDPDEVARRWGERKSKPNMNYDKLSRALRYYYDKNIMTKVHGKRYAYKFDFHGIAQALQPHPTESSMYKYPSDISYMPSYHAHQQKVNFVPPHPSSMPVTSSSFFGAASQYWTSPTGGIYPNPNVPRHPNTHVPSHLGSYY
# Method in brief: (§1)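 GST fusions of human transcription factors were expressed in yeast and captured with glutathione beads. Once given DNA barcodes and pooled alongside a tag-only sample, they were incubated for 30 min at room temperature with 200 nmole of a random double-stranded 16-mer DNA library in Tris/NaCl/DTT/glycerol buffer, then washed, crosslinked (0.1% formaldehyde), proximity-ligated, PCR-amplified and sequenced on an Illumina NextSeq500. The binding signal of each hexamer is its read frequency for a factor divided by its frequency for the tag-only sample.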
# [2] = molecular target: T2, ELK1 (Homo sapiens, UniProt P19419 1-428); settings: protein: recombinant; tags: N-terminal GST; dsDNA, one strand shown
# T2 sequence: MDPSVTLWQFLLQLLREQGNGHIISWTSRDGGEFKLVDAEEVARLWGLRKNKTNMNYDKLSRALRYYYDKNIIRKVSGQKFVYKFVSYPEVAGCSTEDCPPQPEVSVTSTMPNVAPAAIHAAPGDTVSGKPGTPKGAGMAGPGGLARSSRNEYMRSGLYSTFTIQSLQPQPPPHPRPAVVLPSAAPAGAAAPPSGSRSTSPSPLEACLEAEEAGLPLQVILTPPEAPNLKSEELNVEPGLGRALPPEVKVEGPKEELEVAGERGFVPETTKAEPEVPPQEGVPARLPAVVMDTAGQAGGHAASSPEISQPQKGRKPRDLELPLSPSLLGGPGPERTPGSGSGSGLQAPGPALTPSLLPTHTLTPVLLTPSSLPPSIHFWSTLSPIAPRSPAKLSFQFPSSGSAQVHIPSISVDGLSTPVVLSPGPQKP
# Method in brief: as §1
# [3] = molecular target: T3, GABPA (Homo sapiens, UniProt Q06546 1-454); settings: protein: recombinant; tags: N-terminal GST; dsDNA, one strand shown
# T3 sequence: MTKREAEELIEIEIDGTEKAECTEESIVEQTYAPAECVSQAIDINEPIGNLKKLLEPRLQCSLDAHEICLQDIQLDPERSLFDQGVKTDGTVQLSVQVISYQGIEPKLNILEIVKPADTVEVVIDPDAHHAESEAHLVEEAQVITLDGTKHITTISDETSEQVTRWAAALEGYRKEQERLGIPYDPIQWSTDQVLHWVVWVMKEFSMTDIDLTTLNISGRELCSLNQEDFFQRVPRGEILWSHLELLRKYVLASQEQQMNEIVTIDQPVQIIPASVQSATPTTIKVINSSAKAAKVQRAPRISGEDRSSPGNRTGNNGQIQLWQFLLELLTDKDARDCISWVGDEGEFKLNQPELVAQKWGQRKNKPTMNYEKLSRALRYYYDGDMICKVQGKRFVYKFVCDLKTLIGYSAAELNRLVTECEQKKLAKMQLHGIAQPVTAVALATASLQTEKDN
# Method in brief: as §1
# [4] = molecular target: T4, ERG (Homo sapiens, UniProt P11308 1-479); settings: protein: recombinant; tags: N-terminal GST; dsDNA, one strand shown
# T4 sequence: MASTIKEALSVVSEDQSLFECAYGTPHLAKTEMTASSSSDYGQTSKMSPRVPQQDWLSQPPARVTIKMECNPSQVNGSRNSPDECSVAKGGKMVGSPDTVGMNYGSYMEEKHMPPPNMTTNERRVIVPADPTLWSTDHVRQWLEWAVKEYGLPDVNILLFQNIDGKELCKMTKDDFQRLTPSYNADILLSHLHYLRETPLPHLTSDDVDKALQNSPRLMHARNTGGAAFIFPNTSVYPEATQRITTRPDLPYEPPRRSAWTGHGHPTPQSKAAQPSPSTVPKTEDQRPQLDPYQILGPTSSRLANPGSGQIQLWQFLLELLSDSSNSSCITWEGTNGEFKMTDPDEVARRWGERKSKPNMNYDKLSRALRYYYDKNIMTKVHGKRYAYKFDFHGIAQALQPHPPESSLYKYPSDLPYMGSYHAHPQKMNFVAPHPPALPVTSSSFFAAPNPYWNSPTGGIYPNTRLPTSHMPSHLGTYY
# Method in brief: as §1
# [5] = molecular target: ELF1 (Homo sapiens, UniProt P32519 1-619); settings: protein: recombinant; tags: N-terminal GST; dsDNA, one strand shown
# ELF1, sequence (P32519 whole entry): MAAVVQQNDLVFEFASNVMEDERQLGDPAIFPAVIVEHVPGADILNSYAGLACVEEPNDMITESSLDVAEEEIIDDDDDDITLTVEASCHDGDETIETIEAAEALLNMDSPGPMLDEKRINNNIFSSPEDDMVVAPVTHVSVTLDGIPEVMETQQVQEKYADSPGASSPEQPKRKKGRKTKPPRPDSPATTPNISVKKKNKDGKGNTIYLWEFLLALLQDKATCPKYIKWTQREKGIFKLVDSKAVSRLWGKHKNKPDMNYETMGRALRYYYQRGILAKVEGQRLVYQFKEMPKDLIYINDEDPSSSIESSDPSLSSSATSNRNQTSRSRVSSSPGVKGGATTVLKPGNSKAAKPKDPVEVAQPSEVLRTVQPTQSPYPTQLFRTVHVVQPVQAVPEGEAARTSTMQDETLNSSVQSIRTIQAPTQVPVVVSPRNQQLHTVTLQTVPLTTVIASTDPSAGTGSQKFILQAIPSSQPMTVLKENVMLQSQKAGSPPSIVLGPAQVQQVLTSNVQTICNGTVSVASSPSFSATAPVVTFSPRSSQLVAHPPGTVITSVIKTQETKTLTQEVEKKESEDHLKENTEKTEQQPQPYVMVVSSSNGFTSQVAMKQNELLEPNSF
# Method in brief: as §1
# [6] = molecular target: T5, EHF (Homo sapiens, UniProt Q9NZC4 1-300); settings: protein: recombinant; tags: N-terminal GST; dsDNA, one strand shown
# T5 sequence: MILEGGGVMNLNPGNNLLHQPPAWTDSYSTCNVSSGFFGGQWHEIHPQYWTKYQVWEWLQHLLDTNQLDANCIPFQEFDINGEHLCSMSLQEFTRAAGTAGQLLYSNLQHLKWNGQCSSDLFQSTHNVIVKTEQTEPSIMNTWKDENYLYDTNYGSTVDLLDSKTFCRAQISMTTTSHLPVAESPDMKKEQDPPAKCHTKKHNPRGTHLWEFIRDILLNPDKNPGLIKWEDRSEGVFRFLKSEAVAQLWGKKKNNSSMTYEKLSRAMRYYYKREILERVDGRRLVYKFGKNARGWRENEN
# Method in brief: as §1
# [7] = molecular target: SPI1 (Homo sapiens, UniProt P17947 1-270); settings: protein: recombinant; tags: N-terminal GST; dsDNA, one strand shown
# Method in brief: as §1
# [8] = molecular target: SPIB (Homo sapiens, UniProt Q01892 1-262); settings: protein: recombinant; tags: N-terminal GST; dsDNA, one strand shown
# SPIB, sequence (Q01892 whole entry): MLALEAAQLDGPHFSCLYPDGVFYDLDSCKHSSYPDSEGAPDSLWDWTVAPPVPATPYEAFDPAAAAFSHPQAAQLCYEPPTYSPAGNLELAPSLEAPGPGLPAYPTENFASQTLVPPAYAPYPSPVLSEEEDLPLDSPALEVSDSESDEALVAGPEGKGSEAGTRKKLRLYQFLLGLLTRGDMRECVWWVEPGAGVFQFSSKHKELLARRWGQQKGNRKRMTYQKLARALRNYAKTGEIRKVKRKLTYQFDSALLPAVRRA
# Method in brief: as §1
# [9] = molecular target: T6, ELK3 (Homo sapiens, UniProt P41970 1-407); settings: protein: recombinant; tags: N-terminal GST; dsDNA, one strand shown
# T6 sequence: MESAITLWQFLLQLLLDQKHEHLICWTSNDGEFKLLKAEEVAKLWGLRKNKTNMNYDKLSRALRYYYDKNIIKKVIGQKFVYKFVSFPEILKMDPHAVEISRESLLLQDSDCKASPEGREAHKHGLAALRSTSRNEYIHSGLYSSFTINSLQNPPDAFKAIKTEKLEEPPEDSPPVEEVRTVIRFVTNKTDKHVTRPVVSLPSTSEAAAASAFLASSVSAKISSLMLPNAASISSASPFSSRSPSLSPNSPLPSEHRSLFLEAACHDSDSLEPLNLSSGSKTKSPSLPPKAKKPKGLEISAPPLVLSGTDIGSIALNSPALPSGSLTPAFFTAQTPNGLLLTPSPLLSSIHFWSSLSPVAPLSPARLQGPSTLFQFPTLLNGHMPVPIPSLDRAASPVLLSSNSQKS
# Method in brief: as §1
# [10] = molecular target: T7, FEV (Homo sapiens, UniProt Q99581 1-238); settings: protein: recombinant; tags: N-terminal GST; dsDNA, one strand shown
# T7 sequence: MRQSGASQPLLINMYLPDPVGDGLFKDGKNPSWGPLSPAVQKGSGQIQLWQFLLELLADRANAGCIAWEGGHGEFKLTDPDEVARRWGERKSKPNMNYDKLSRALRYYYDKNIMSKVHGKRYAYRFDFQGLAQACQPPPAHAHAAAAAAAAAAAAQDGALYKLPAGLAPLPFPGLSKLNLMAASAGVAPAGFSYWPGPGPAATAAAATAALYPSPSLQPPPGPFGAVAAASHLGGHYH
# Method in brief: as §1
# [11] = molecular target: ETV5 (Homo sapiens, UniProt P41161 1-510); settings: protein: recombinant; tags: N-terminal GST; dsDNA, one strand shown
# ETV5, sequence (P41161 whole entry): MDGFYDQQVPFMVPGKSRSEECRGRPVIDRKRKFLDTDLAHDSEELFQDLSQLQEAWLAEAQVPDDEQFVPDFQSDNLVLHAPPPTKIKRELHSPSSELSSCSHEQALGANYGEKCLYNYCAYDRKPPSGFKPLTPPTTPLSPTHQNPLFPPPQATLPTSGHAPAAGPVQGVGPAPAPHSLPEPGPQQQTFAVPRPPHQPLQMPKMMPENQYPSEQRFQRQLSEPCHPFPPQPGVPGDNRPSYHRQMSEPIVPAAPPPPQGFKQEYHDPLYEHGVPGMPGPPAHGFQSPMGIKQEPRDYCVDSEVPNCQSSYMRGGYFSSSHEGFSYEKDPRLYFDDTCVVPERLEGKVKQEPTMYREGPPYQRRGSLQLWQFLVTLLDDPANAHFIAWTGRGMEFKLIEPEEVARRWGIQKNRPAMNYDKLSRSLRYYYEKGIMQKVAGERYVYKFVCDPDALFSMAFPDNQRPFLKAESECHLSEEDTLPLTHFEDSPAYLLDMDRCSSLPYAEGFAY
# Method in brief: as §1
# [12] = molecular target: HSF1 (Homo sapiens, UniProt Q00613 1-529); settings: protein: recombinant; tags: N-terminal GST; chain copies: 3; dsDNA, one strand shown
# HSF1, sequence (Q00613 whole entry): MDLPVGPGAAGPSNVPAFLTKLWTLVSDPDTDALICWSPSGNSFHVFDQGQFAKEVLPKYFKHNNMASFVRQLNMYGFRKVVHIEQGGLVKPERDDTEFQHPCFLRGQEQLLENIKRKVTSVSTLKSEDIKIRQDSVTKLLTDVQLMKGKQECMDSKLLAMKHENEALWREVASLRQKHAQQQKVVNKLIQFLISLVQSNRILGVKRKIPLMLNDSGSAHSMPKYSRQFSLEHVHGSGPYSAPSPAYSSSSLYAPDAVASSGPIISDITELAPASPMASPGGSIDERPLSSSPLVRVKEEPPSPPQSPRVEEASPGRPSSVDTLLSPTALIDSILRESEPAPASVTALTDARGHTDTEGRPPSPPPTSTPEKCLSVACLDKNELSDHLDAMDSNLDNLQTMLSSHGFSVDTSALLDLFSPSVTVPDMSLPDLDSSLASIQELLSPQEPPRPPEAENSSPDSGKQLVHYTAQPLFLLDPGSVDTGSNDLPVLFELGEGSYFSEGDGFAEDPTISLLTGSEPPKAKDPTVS
# Method in brief: as §1
# [13] = molecular target: T8, SPIC (Homo sapiens, UniProt Q8N5J4 1-248); settings: protein: recombinant; tags: N-terminal GST; dsDNA, one strand shown
# T8 sequence: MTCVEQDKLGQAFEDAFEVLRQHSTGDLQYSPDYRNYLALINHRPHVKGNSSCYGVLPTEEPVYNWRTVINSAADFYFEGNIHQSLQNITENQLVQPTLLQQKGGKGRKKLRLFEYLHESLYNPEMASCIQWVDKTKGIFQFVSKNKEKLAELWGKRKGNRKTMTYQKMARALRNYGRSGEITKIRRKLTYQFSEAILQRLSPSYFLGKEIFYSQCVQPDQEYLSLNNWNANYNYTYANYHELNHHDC
# Method in brief: as §1
# [14] = molecular target: ELF4 (Homo sapiens, UniProt Q99607 1-663); settings: protein: recombinant; tags: N-terminal GST; dsDNA, one strand shown
# ELF4, sequence (Q99607 whole entry): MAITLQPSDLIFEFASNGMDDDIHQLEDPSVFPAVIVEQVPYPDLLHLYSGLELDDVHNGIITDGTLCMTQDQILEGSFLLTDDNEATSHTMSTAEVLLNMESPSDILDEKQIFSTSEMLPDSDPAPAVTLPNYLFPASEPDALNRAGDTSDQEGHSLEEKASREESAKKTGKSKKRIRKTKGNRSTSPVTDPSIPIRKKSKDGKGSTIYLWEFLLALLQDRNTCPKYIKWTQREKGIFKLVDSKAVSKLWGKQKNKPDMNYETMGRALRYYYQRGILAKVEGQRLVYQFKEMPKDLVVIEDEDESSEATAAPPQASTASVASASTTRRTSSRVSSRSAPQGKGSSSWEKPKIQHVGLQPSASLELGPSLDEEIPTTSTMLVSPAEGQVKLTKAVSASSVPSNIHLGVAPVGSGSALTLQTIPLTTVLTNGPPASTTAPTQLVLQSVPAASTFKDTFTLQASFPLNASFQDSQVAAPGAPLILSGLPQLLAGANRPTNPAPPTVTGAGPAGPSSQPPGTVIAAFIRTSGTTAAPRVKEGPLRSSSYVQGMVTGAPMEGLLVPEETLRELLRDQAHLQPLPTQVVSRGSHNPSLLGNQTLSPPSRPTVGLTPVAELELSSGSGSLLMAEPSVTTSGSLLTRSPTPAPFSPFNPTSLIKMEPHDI
# Method in brief: as §1
# [15] = molecular target: T9, ELK4 (Homo sapiens, UniProt P28324-2 1-405); settings: protein: recombinant; tags: N-terminal GST; dsDNA, one strand shown
# T9 sequence: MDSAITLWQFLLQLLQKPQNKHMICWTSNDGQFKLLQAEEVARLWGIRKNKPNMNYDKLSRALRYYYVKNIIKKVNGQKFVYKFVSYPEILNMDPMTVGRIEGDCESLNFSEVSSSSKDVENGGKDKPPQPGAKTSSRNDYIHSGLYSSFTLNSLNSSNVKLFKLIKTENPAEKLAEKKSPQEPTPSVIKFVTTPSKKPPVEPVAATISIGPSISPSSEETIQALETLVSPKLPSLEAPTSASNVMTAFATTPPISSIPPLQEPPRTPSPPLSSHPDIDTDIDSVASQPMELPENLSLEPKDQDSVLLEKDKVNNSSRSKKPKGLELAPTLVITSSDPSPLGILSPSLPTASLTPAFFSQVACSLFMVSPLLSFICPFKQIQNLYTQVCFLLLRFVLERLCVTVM
# Method in brief: as §1
# [16] = molecular target: T10, ETV2 (Homo sapiens, UniProt O00321 1-342); settings: protein: recombinant; tags: N-terminal GST; dsDNA, one strand shown
# T10 sequence: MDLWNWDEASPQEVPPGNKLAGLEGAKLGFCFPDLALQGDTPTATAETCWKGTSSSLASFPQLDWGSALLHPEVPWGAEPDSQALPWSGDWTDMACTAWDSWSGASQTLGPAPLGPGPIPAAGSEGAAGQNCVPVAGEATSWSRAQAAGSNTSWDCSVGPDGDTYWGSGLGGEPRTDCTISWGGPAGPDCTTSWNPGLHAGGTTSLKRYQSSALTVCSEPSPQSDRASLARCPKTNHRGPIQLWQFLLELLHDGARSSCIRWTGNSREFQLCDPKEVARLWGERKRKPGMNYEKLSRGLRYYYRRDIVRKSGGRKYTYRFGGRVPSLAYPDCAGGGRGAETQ
# Method in brief: as §1
# [17] = molecular target: T11, ELF3 (Homo sapiens, UniProt P78545 1-371); settings: protein: recombinant; tags: N-terminal GST; dsDNA, one strand shown
# T11 sequence: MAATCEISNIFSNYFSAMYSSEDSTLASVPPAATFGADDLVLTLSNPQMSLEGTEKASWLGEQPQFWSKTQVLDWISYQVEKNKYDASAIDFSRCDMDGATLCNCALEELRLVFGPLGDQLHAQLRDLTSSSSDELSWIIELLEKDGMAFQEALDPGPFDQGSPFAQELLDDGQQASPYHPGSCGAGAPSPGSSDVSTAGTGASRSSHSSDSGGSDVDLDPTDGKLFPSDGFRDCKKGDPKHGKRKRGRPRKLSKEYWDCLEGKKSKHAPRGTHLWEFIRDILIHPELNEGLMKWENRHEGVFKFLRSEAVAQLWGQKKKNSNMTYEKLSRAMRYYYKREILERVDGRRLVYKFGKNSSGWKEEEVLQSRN
# Method in brief: as §1
# [18] = molecular target: CRX (Homo sapiens, UniProt O43186 1-299); settings: protein: recombinant; tags: N-terminal GST; dsDNA, one strand shown
# CRX, sequence (O43186 whole entry): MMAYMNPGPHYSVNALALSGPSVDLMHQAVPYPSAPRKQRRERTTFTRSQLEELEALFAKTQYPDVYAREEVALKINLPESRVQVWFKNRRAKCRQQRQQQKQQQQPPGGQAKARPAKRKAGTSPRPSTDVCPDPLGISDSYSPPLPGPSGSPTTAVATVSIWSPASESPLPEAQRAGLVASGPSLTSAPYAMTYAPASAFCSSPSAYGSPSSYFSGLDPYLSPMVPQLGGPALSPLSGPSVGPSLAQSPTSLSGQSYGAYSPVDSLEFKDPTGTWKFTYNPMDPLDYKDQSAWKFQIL
# Method in brief: as §1
# [19] = molecular target: ETV1 (Homo sapiens, UniProt P50549 1-477); settings: protein: recombinant; tags: N-terminal GST; dsDNA, one strand shown
# ETV1, sequence (P50549 whole entry): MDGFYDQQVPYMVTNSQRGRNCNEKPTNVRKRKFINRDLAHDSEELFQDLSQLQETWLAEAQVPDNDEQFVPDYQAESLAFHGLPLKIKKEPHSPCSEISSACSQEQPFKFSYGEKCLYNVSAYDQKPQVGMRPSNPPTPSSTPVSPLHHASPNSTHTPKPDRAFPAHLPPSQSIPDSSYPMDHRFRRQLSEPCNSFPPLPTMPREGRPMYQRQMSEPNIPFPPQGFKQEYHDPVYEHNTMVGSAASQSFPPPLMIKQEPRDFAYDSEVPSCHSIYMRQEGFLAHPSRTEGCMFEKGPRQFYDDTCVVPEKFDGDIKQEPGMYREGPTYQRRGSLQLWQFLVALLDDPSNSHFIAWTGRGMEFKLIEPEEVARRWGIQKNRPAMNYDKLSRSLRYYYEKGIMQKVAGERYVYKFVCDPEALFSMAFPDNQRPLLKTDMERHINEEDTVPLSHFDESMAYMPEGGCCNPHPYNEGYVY
# Method in brief: as §1
sequence,measurement,setting,value
GTCTTA,binding signal,[1],"1.1 fold enrichment (6-mer frequency, TF over GST control)"
same,binding signal,[2],"1.14 fold enrichment (6-mer frequency, TF over GST control)"
same,binding signal,[3],"1.08 fold enrichment (6-mer frequency, TF over GST control)"
same,binding signal,[4],"1.06 fold enrichment (6-mer frequency, TF over GST control)"
same,binding signal,[5],"1.11 fold enrichment (6-mer frequency, TF over GST control)"
same,binding signal,[6],"1.08 fold enrichment (6-mer frequency, TF over GST control)"
same,binding signal,[7],"1.14 fold enrichment (6-mer frequency, TF over GST control)"
same,binding signal,[8],"1.14 fold enrichment (6-mer frequency, TF over GST control)"
same,binding signal,[9],"1.06 fold enrichment (6-mer frequency, TF over GST control)"
same,binding signal,[10],"1.07 fold enrichment (6-mer frequency, TF over GST control)"
same,binding signal,[11],"1.14 fold enrichment (6-mer frequency, TF over GST control)"
same,binding signal,[12],"1.35 fold enrichment (6-mer frequency, TF over GST control)"
same,binding signal,[13],"1.07 fold enrichment (6-mer frequency, TF over GST control)"
same,binding signal,[14],"1.08 fold enrichment (6-mer frequency, TF over GST control)"
same,binding signal,[15],"1.04 fold enrichment (6-mer frequency, TF over GST control)"
same,binding signal,[16],"1.14 fold enrichment (6-mer frequency, TF over GST control)"
same,binding signal,[17],"1.16 fold enrichment (6-mer frequency, TF over GST control)"
same,binding signal,[18],"1.94 fold enrichment (6-mer frequency, TF over GST control)"
same,binding signal,[19],"1.15 fold enrichment (6-mer frequency, TF over GST control)"
